Experiments:
Test in all cases: PBM binding z-score (relative to random genomic background probes); higher = stronger binding; sequences stand for … in GC…GCGATTGACAGCGTAGAATGAAGG
[1] = system: RARb homodimer (NR concentration 270 nM)
Method in brief: (§1)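 For binding z-scores, the reference was random background probes on custom Agilent 4×180K protein-binding microarrays. These arrays were incubated 1 h with ligand-free nuclear receptor dimers in PBS pH 7.4, 2% milk, 0.02% Triton X-100, 1 mM DTT, 0.2 mg/mL BSA and 0.4 mg/ml salmon testes DNA. Fluorescence was scanned after antibody detection of each partner (one per run) and regression-normalized.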

[2] = system: RARg:RXRa (NR concentration 270 nM, RXRa partner concentration 90 nM)
Method in brief: as §1

[3] = system: RARg homodimer (NR concentration 270 nM)
Method in brief: as §1

[4] = system: RXRa DBDmut IVT, anti-RXR (DBD mutation: RXRa K156A/R161A, NR concentration 90 nM)
Method in brief: as §1

[5] = system: RXRa homodimer (NR concentration 180 nM)
Method in brief: as §1

[6] = system: THRa:RXRa (NR concentration 90 nM, RXRa partner concentration 90 nM)
Method in brief: as §1

[7] = system: THRa homodimer (NR concentration 90 nM)
Method in brief: as §1

[8] = system: VDR homodimer (NR concentration 270 nM)
Method in brief: as §1

| Sequence | PBM binding z-score [1] | PBM binding z-score [2] | PBM binding z-score [3] | PBM binding z-score [4] | PBM binding z-score [5] | PBM binding z-score [6] | PBM binding z-score [7] | PBM binding z-score [8] |
| --- | --- | --- | --- | --- | --- | --- | --- | --- |
| TGTAAAAGTTCAAAGGTAACGTAAGTATCCACAC | 3.5 | 5.35 | 5.12 | 4.06 | 6.28 | 3.53 | 0.192 | 2.83 |
| GATACAGGGTTAAGGCCAGAGTACGCGTATTGAT | 1.34 | 1.7 | 1.1 | -0.0819 | 1.76 | 2.05 | 0.861 | 1.02 |
| ATCTCTAGGTAAGACTCAGTTCATTGAAGAACGC | 0.892 | 0.375 | 0.586 | 1.31 | 0.538 | 1.58 | 0.923 | 3.67 |
| CCAGACAGGTGAAAGGTAACTCATTCTGGTACGC | 0.992 | 1.41 | 0.877 | 0.192 | 2.12 | 1.13 | 0.167 | 0.0322 |
| GATACAGGGTCAGCTAGAGGCCAGAGTATGGAAA | 3.39 | 6.67 | 4.67 | 1.4 | 4.36 | 3.08 | 0.503 | 0.622 |
| ACGAGCAGGCCAAGTTTGGGTCACTCAAACAAAG | 2.28 | 2.29 | 1.45 | -0.315 | 0.708 | 2.59 | 1.04 | 0.234 |
| TATACAGGGTCAGAGGCCAGAGTACGAATGTCGA | 3.01 | 4.21 | 4.27 | 1.39 | 4.32 | 2.74 | 0.817 | 2.2 |
| TAGCCTAAGTCATTGGGCCAGTATAGTACGCATC | -0.447 | 0.191 | 0.0194 | -0.879 | 0.156 | -0.214 | -0.958 | -0.312 |
| TCTATTAGTTGAATGGCAACCGACGAGTCCGTTT | 0.038 | 0.299 | 0.139 | 1.73 | 0.383 | -0.116 | 0.299 | 1.28 |
| CCGACTGGGGCATAAGATTACCATAAGCCAGCCC | -0.156 | -0.0949 | 0.359 | -0.222 | -0.0512 | -0.577 | -0.917 | -0.442 |
| ATCTCTAGGTAAAGATAGTTCATTGAATGCAAAT | 1.46 | 1.01 | 0.983 | 0.467 | 0.854 | 1.28 | 0.302 | 1.98 |
| CAAACTAGGTCACAGAGGTCAAAGGCCGTGCGTA | 5.17 | 7.3 | 7.71 | 3.23 | 8.06 | 4.42 | 2.89 | 6.86 |
| CTCGAAAGGTCGTGCTCAGGTGAGTATCCCAAAC | 2.88 | 5.08 | 3.47 | 2.02 | 4.66 | 4.05 | 1.22 | 0.742 |
| TCATATAGGTAAATGCTCGGTGAAAGTCCGATCT | 0.197 | 0.387 | 0.081 | 1.45 | 0.76 | 0.193 | 0.208 | 0.375 |
| CCTCGGAGGACAACAGGAGGACAGAGCTGCCAGA | 1.1 | 1.11 | 1.41 | -0.107 | 0.167 | 1.61 | 0.577 | 0.157 |
| CCGAATGGGGCATAAGGTTACCATAAGCCAGCCC | 1.7 | 1.67 | 1.03 | -0.221 | 1.49 | 2.1 | 1.45 | -0.245 |
| CAGCCTAGGTCAGAGCCAGTATAGGAGGAACGTT | 2.13 | 2.87 | 3.5 | 0.588 | 1.5 | 1.76 | 0.271 | -0.348 |
| TCTTGTAGATCAACAGGACGTTAAGAAAGATCGA | -0.694 | 0.531 | 0.151 | 0.714 | 0.45 | 0.0444 | -0.626 | -0.395 |
| TCATATAGGTAAATGGTGAAAGTCGGTGTGGTAA | 0.19 | 0.0436 | -0.12 | 1.83 | 0.476 | 0.0433 | 0.202 | 0.415 |
| TCATATGGGTAAACAGGTGAAAGTCCGTAAGTTA | 0.47 | 0.0718 | -0.135 | 0.95 | 0.566 | 0.434 | -0.368 | -0.103 |
| GATACAGGGTCAGCTAGAGACCAGAGTATGGAAA | 2.5 | 4.48 | 4.19 | 0.915 | 3.99 | 2.5 | 0.211 | 0.881 |
| CGAACTAGGTCACCGGAAGGTCAAAGTCCGCATG | 5.45 | 8.27 | 7.14 | 2.43 | 6.38 | 4.36 | 2.81 | 4.01 |
| TCAGACCGGTGAAGGTAACTCAGGTACGCAGTCG | 0.271 | 0.022 | -0.104 | 0.832 | 0.506 | 1.29 | -0.0547 | 0.152 |
| TCGAGTAGGTTACTCGGGGCATTCAGCCAACATA | 0.524 | 0.206 | 0.191 | 0.42 | 0.372 | 1.76 | -0.17 | 0.557 |
| ACTCGGAGGACAATGGTCAGAGCTACGCCAGTGA | 0.454 | 0.217 | 0.925 | 0.216 | -0.0471 | 0.235 | -0.526 | -0.36 |
| CCTAGAAGGCCAATCTGGGTCACTCAAGGCTTGA | 2.78 | 1.98 | 2.37 | 0.567 | 1.55 | 4.27 | 0.262 | 0.0868 |
| CCTCGGAGGACAGAAGGTCAGAGTTGTCCGCTTT | 3.6 | 3.24 | 2.91 | 0.56 | 1.73 | 2.08 | 0.133 | 0.396 |
| CGTCCAAGGTCAGAGAGATCAGTGAATGCCGAGT | 3.33 | 4.47 | 5.03 | 2.73 | 3.39 | 3.31 | 1.57 | 1.58 |

— the supplement of paper PMC6555819
